Screens deposited in PubChem BioAssay by several laboratories.
Hits are enriched below; roughly 3.4% of the tested compounds scored in any of these assays.
MEKK2wt PB1 HTS: modulators of MEK5 binding to wildtype MEKK2, primary screen, biochemical, multiplex bead flow cytometry, Alexa488-MEK5 | AID 1531, 2009 | Alexa488-MEK5 binding to MEKK2 WT; actives lie on both sides | actives 1.1% (n = 290,000) | binding response (% of control), % at 10 µM; in the data active = binding response below about 67% or above about 130%
NTR1 agonist: agonists of human NTR1, primary screen, imaging, U2OS cells, beta-arrestin-GFP, high content; Neurotensin receptor type 1 (Homo sapiens), P30989; activation, % at 20 µM; actives 0.17% (n = 330,000); NTR1-U2OS beta-arrestin-GFP spot imaging, agonist mode;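 active = activation at or above 40% of the spot to cytoplasm intensity ratio, with at least 20 cells analyzed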;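 also: 0% = DMSO without peptide and 100% = 100 nM NTR1 peptide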
MEKK2mut PB1 HTS: MEK5 binding signal on mutant MEKK2 PB1, primary screen, biochemical, multiplex bead flow cytometry, Alexa488-MEK5 | Alexa488-MEK5 binding to MEKK2 mutant | percent response, % at 10 µM | actives 0.35% (n = 290,000) | AID 1530, 2009; in the data active = percent response above about 24%, passing the limit was not always enough
ANO1 activ: TMEM16A chloride channel activators or potentiators, primary screen, cell-based, HTS; AID 623877, 2012; HEK293 TMEM16A/YFP-H148Q/I152L, iodide quench fluorescence; stronger effect = lower value; B-score at 10 µM; Anoctamin-1 (Mus musculus), Q8BHY3; actives 0.3% (n = 340,000);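 active = fluorescence-ratio B-score plate-corrected deviation score at least 3 library SD below zero, with starting fluorescence score within 5 deviations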;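 also: channel opened by trigger with iodide after compound preincubation; score built on the fluorescence ratio of max minus min over baseline; more negative score means more quench and so TMEM16A activation or potentiation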
Target sequence (Q8BHY3 whole entry, looked up): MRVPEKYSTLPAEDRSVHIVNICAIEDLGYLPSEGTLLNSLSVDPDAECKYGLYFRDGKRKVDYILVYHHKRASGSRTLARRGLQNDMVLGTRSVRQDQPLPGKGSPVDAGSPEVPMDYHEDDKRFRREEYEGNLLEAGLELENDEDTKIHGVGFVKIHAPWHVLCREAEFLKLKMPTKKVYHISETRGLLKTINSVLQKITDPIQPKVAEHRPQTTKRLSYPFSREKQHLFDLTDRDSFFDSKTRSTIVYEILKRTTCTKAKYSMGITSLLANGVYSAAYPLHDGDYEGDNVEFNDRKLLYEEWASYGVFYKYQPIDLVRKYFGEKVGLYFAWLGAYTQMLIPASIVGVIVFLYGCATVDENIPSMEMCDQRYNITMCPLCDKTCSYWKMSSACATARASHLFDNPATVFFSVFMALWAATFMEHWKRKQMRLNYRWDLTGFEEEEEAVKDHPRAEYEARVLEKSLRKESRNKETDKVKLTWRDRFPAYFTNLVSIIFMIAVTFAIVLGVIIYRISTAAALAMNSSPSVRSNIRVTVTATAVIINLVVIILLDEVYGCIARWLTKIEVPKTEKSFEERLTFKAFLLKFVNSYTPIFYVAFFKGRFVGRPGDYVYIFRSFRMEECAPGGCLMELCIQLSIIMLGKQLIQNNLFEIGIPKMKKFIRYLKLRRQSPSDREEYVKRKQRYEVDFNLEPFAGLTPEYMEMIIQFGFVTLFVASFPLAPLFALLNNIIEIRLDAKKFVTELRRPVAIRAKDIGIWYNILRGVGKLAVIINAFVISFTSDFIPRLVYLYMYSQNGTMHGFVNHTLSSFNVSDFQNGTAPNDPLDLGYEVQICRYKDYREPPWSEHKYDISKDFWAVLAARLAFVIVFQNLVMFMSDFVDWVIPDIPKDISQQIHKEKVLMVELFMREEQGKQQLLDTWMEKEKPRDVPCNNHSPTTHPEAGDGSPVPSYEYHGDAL
MEKK3 PB1 HTS: modulators of MEKK3-MEK5 PB1 binding, primary screen, biochemical, wildtype MEKK3, multiplex bead flow cytometry, Alexa488-MEK5. Mitogen-activated protein kinase kinase kinase 3 (Homo sapiens), Q99759. bead-based flow cytometry, Alexa488-MEK5 binding to MEKK3; actives lie on both sides; 0 = blocked by unlabeled MEK5, 100 = vehicle. binding response (% of control), % at 10 µM. actives 1.4% (n = 290,000). AID 1529, 2009;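 active = binding response more than 3 SD above or below the average of its plate-row segment, actives on both sides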;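 also: Alexa488 bead fluorescence after subtracting the streptavidin-only scavenger bead signal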
ANO1 block: TMEM16A chloride channel inhibitors, primary screen, cell-based, HTS | Anoctamin-1 (Mus musculus), Q8BHY3 | HEK293 TMEM16A/YFP iodide influx fluorescence, ionomycin | normalized B-score (activity score, 25-100; higher = stronger inhibition) at 10 µM | actives 1.2% (n = 310,000) | AID 588511, 2011;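 active = ratio plate-corrected score three or more library SD toward inhibition, starting fluorescence score within five deviations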;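 also: score derived from kinetic fluorescence span divided by baseline fluorescence per well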
MEKK2wt confirm: modulators of MEK5 binding to wildtype MEKK2, confirmation, biochemical, single concentration, multiplex bead flow cytometry. Alexa488-MEK5 binding to MEKK2 WT; actives lie on both sides. actives 2.4% (n = 5,900). shares compounds with MEKK3 PB1 HTS. binding response (% of control), % at 10 µM; in the data active = binding response below about 16% or above about 210%; inactive = in between
MEKK2mut-MEK5: mutant MEKK2 PB1-MEK5 binding signal retest – biochemical, single concentration, multiplex bead flow cytometry, confirmation | actives 2% (n = 5,900) | AID 1893, 2009 | shares compounds with MEKK3 PB1 HTS | Alexa488-MEK5 binding to MEKK2 mutant | percent response, % at 10 µM; in the data active = percent response mostly above about 71%, no sharp cut-off; inactive = mostly below about 38%;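 also: higher means compound restores mutant binding toward wildtype level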
MEKK3-MEK5 inh: MEKK3 wild-type PB1 binding to MEK5, inhibitors, confirmation, biochemical, bead multiplex flow cytometry, single concentration, wildtype; shares compounds with MEKK3 PB1 HTS; Alexa488-MEK5 binding to MEKK3; stronger effect = lower value; binding response (% of control), % at 10 µM; actives 1.8% (n = 5,900); AID 1894, 2009;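 active = binding response below 72% of control, or above a set upper limit, though filed actives all read lower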;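 also: 100% = DMSO only wells and 0% = binding blocked by excess unlabeled MEK5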
Active calls of the source: *; i = inactive; · = not tested or not shown; [ ] = another dose, or the depositor's remark.

SMILES | MEKK2wt PB1 HTS | NTR1 agonist | MEKK2mut PB1 HTS | ANO1 activ | MEKK3 PB1 HTS | ANO1 block | MEKK2wt confirm | MEKK2mut-MEK5 | MEKK3-MEK5 inh
Cc1csc(Sc2nc3c(c(=O)[nH]c(=O)n3C)n2CCCc2ccccc2)n1 | 1.0*[inhibitor] | 2 | -21 | i | 2.0*[inhibitor] | i | 91 | -10 | 93
CCN(CC(=O)Nc1ccc(OC)cc1)C(=O)c1ccccc1Sc1ccccc1C#N | · | -1 | · | i | · | i | · | · | ·
COc1cccc2cc(C(N)=O)/c(=N/NC(=O)COc3ccc(Cl)cc3)oc12 | 112 | 1 | 1 | · | 143* | i | 103 | -2 | 100
CCn1ncc(CN2CCCC(C(=O)Nc3cccc(-c4cc5ccccc5[nH]4)c3)C2)c1C (stereo unspecified) | 161* | 6 | 24* | i | 108 | i | 168 | 36 | 113
CNc1ccc(OC(F)F)cc1C(=O)c1ccccc1 | -2.0*[inhibitor] | 0 | -31 | i | 1.0*[inhibitor] | i | 104 | 0 | 102
Cn1ncc2c(NNC(=O)c3ccccc3Cl)ncnc21 | 100 | 1 | -1 | i | 129* | i | 100 | 2 | 104
C=CCN1C(=O)c2ccc(C(=O)N(CCC)CC(=O)Nc3ccccc3C)cc2C1=O | · | 1 | · | i | · | i | · | · | ·
COc1ccc(/C=N/NC(=O)CSc2n[nH]c(=O)[nH]c2=O)cc1 | 103 | · | 0 | i | 74*[inhibitor] | i | 103 | 1 | 102
COc1ccc2[nH]c3c(N4CCN(Cc5ccc6c(c5)OCO6)CC4)ncnc3c2c1 | 119 | 11 | 3 | i | 103 | i | · | · | ·
CCOC(=O)N1CCN(C(=O)CSCc2ccc(Br)cc2)CC1 | 108 | 0 | 2 | i | 111 | i | · | · | ·
O=C(O)c1ccc(-c2nnc(-c3ccc([N+](=O)[O-])cc3)o2)cc1 | 115 | 0 | 26* | i | 112 | i | 98 | -6 | 93
COc1ccc2c(c1)c(C(C)=O)c(C)n2-c1ccccc1 | 86 | 3 | -8 | i | 76*[inhibitor] | i | 104 | 4 | 110
O=C(CSc1cccc[n+]1[O-])Nc1ccc2c(c1)OCO2 | 71 | -1 | -12 | i | 71*[inhibitor] | i | 102 | -1 | 101
Cc1noc(C)c1NC(=O)N(C)C[C@H]1Oc2ccc(NC(=O)C3CCCCC3)cc2C(=O)N([C@H](C)CO)C[C@@H]1C | · | 2 | · | i | · | · | · | · | ·
Cc1ccc(N2CCN(C3=NC(=O)/C(=C\c4cn[nH]c4-c4ccccc4)S3)CC2)cc1 | 103 | 8 | 0 | i | 135* | i | 98 | -1 | 98
Cc1nc2c(oc3ccc(Cl)cc32)c(=O)[nH]1 | 50 | -1 | -29 | i | 49*[inhibitor] | i | 97 | -1 | 102
CCCCC(=O)Nc1nnn(CCC)n1 | 104 | -2 | 7 | i | 104 | i | · | · | ·
CC1(N2CCCCC2)C(=O)c2ccccc2C1=O | 106 | -1 | 0 | i | 138* | i | 106 | 2 | 103
COCCN(C(=S)Nc1cccc(OC)c1)C1CCN(C(C)C)CC1 | 108 | -2 | 0 | i | 137* | i | 106 | 6 | 101
Cc1ccc(C)c(OCC(=O)Nc2ccc3c(c2)OCO3)c1C | 93 | 0 | 0 | i | 105 | i | · | · | ·
Cc1[nH]c2ccc(F)cc2c1CCNC(=O)C1CCCCC1C(=O)OCC(F)(F)F (stereo unspecified) | 109 | 2 | 1 | i | 153* | i | 99 | -3 | 100
O=C(NNc1cc(Cl)ccc1Cl)c1c(F)cccc1Cl | 124 | 1 | 25 | i | 129* | i | 108 | 5 | 106
CCOc1ccc(/C=N/NC(=O)c2ccc(F)cc2)cc1CN1CC2CC(C1)c1cccc(=O)n1C2 (stereo unspecified) | · | 4 | · | i | · | · | · | · | ·
O=C(O)/C=C/C(=O)Nc1ccc(Oc2ccc(NC(=O)/C=C/C(=O)O)cc2)cc1 | 106 | 2 | 1 | · | 150* | i | 87 | -9 | 87
O=C(CSc1cccc(C(F)(F)F)c1)NC(=O)c1ccccc1 | 104 | 0 | 0 | i | 146* | i | 111 | 8 | 111
SMILES | MEKK2wt PB1 HTS | NTR1 agonist | MEKK2mut PB1 HTS | ANO1 activ | MEKK3 PB1 HTS | ANO1 block | MEKK2wt confirm | MEKK2mut-MEK5 | MEKK3-MEK5 inh
CCCCn1c(N)c(N(CC)C(=O)CSc2nnc(-c3ccco3)n2CC)c(=O)[nH]c1=O | · | 0 | · | i | · | i | · | · | ·
O=C(CSc1nnc2ccccn12)N1CCc2ccccc21 | 91 | -1 | -5 | i | 88 | i | · | · | ·
OCCN(CC(O)COc1ccccc1)CC(O)Cn1ccc2ccccc21 (stereo unspecified) | 102 | -1 | 0 | i | 134* | i | 104 | 3 | 101
O=S(=O)(SC1=NCCN1)c1ccccc1 | · | · | · | i | · | · | · | · | ·
CCCc1cc(=O)[nH]c2nnc(SCC(=O)NC3CCCCC3)n12 | · | 0 | · | i | · | i | · | · | ·
CCCC(=O)Nc1cc(C(=O)O)ccc1Sc1ccc(C)cc1 | 75 | 1 | -14 | i | 82 | i | · | · | ·
CCOC(=O)c1c(N)sc2c1CCCC2 | 64 | 4 | -9 | i | 52*[inhibitor] | i | 101 | 0 | 100
Cc1ccc(S(=O)(=O)NCCc2cccs2)cc1 | 121 | 0 | 21 | i | 128* | i | 108 | 1 | 106
COc1ccc(-c2[nH]ncc2CN2CCCOc3c(cccc3OC)C2)c(OC)c1 | 106 | 0 | 16 | i | 102 | i | · | · | ·
O=C1Nc2cc(Cl)ccc2C1(N1CCNCC1)C(F)(F)F (stereo unspecified) | 93 | 1 | -2 | i | 98 | i | · | · | ·
